# Experimental data from PubChem BioAssay (NCATS).
# Unmarked numbers belong to inactive results. Activity calls are given as the source filed them. Calls come from the whole dose curve; as a rule, active = well fitted inhibition curve with a large enough effect; inconclusive = small, poorly fitted or top-dose-only effect; inactive = flat fitted curve, though single readings scatter.
# Target: DNA polymerase III PolC-type (Bacillus subtilis (strain 168)) (UniProt P13267)
# Test: qHTS Validation Assay for the Inhibitors of DNA Replication in Gram-Positive Bacteria (AID 485295);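 for activity change, negative = inhibition: reconstituted holoenzyme with PolC plus beta clamp SSB and primase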
# Conditions: Gram-positive bacterial DNA replication assay; series mostly up to 57.1 µM; activity change, negative = inhibition: at the top concentration
# Protocol: B Subtilis DNA polymerase III holoenzyme complex was assayed for DNA production by fluorescent detection of the double-stranded DNA product with PicoGreen dye. The holoenzyme complex was reconstituted from the following purified protein components: DNA Polymerase III, beta subunit processivity factor, SSB single-stranded DNA binding protein, and Primase. Single-stranded, circular M13Gori was used as a substrate with dNTPs and NTPs also supplied to the substrate reagent. Compounds from the NCGC collection were incubated with the holoenzyme mixture for […] at room temperature to allow binding to occur, and then the reaction was started by the addition of substrate. After 30 min incubation at room temperature, PicoGreen solution containing EDTA was added to stop the reaction and to visualize the double-stranded DNA produced. Reaction progress was measured in a ViewLux CCD imager in fluorescence intensity mode by using 480 nm excitation and 540 nm emission filter set.
# 1. Thaw screening compounds.
# 2. Label assay plates. Prepare pipette tips, reagent reservoirs, buffers and controls.
# 1. Thaw Enzymes, DNA template, Nucleotides and PicoGreen dye concentrate. Thawed enzymes are stable on ice for ~1
# week. Other thawed components are stable indefinitely.
# 2. Prepare sufficient quantities of Enzyme, Substrate and PicoGreen Quench mixes (according to Table II). For the number of
# compound plates being screened.
# 3. Ensure that the tip wash station reservoirs have clean water and turn on recirculating chiller so that the chilled deck position
# 1. Load 2 uL of EDTA controls (250 mM, Background, 100 % inhibition) and 2 uL of DMSO controls (Negative control, 0%
# inhibition) in the screening plates (flat-bottomed black 384-well polypropylene, Greiner Bio-one).
# 2. Place Enzyme mix reservoir on the chiller position of the liquid handler deck. Make sure that chiller will maintain
# temperature of Enzyme mix at 4degC. Substrate mix and PicoGreen Quench can be stored at room temp.
# 3. Program liquid handling robotics to dispense 18 uL of Enzyme mix into assay plates. Wash tips.
# 4. Aspirate and dispense 2 uL of compound from compound plates, mix and Incubate at room temperature for 10 minutes.
# 5. Aspirate 5 ul of Substrate mix, dispense into assay plates and mix by pipetting. Wash tips.
# 6. Incubate at room temperature (21 +/- 1 deg C) for 20 minutes.
# 7. Quench reactions by addition of 25 uL PicoGreen Quench mix and mix by pipetting (using HTS robotics or bulk reagent
# dispenser such as a Multidrop or uFill). Keep plates in the dark or stacked until ready to read fluorescence.
# 8. Read fluorescence intensity of plates on plate reader using "Fluorescein (Ex 485 nm/ Em 535 nm, 0.1s)" setting.
# Potency is the fitted concentration of half-maximal effect.
# Sequence of DNA polymerase III PolC-type (Bacillus subtilis (strain 168)) (P13267 whole entry, looked up): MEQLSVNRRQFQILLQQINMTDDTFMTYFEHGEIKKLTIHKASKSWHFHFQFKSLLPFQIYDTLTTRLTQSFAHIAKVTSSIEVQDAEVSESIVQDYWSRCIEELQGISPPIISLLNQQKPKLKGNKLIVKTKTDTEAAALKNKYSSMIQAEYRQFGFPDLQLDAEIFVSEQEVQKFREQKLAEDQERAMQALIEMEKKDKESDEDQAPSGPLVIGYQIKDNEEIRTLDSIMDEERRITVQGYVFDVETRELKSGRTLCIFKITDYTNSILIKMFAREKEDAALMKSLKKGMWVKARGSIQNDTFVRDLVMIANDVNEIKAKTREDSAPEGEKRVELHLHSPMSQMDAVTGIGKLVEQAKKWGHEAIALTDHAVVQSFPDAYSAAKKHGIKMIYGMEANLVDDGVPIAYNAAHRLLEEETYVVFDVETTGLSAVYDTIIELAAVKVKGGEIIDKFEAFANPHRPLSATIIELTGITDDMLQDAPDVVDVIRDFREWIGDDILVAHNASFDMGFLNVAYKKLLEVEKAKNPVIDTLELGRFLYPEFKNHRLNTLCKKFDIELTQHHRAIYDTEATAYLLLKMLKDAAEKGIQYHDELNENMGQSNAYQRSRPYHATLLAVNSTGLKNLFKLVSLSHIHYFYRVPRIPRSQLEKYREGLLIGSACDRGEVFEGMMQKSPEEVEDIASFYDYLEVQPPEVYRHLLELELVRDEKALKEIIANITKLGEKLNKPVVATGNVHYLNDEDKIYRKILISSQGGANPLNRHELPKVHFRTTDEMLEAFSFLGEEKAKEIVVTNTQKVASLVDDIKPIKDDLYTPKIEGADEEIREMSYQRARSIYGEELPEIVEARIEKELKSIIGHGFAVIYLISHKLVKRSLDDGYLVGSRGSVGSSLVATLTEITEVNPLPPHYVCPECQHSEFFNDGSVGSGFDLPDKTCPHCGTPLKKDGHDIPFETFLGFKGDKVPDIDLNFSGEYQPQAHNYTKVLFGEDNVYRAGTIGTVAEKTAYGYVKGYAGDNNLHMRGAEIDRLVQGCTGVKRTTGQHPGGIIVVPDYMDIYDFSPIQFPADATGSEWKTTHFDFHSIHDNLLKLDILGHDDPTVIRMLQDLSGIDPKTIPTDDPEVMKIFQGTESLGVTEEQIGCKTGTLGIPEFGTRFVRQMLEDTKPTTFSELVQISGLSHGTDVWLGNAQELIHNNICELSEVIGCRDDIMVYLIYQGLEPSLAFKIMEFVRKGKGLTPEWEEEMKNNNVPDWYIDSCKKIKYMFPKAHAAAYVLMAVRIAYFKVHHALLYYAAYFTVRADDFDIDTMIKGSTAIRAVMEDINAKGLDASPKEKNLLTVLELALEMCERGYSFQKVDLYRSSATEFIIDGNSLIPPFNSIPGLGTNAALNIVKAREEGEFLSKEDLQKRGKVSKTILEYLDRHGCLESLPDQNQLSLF
SMILES,"activity change, negative = inhibition",Potency
CCn1cnc2c(Nc3cccc(Cl)c3)nc(N[C@@H]3CCCC[C@@H]3N)nc21,-1.52%,
CN1CC[C@@]2(C)c3cc(OC(=O)Nc4ccccc4)ccc3N(C)[C@@H]12,-1.89%,
CN(C(=O)Cc1ccc(Cl)c(Cl)c1)C(CN1CCCC1)c1cccc(OCC(=O)O)c1 (stereo not given),3.73%,
N#C/C(=C/c1ccc(O)c(O)c1)C(N)=S,-12%,
COc1ccc2[nH]cc(CCN)c2c1,3.25%,
COc1ccc2c(c1)/C(=C/c1cnc[nH]1)C(=O)N2,-17.7%,
C[C@H](N)Cc1cccc(C(F)(F)F)c1,6.28%,
C#CCN[C@H](C)Cc1ccccc1,1.91%,
CC(N)Cc1c[nH]c2ccc(O)cc12 (stereo not given),6.75%,
CN1CCc2cc(O)cc3c2[C@H]1Cc1ccc(O)c(O)c1-3,-10.2%,
O=[N+]([O-])/C=C/c1ccc2c(c1)OCO2,-0.379%,
CCCN1CCc2cc(O)cc3c2[C@H]1Cc1ccc(O)c(O)c1-3,-12.5%,
C[N+](C)(C)CC#CCOC(=O)Nc1cccc(Cl)c1,3.84%,
c1ccc2c(N3CCNCC3)cccc2c1,-3.82%,
Ic1ccccc1CNC1C2CCN(CC2)C1C(c1ccccc1)c1ccccc1 (stereo not given),-0.643%,
NC(C(=O)O)c1cc(=O)[nH]o1 (stereo not given),-1.22%,
C[N+]1(C)C2CCC1CC(OC(=O)c1c[nH]c3ccccc13)C2 (stereo not given),-0.393%,
Clc1cc(I)cc(Cl)c1NC1=NCCN1,2.5%,
C=CCN1CCc2cccc3c2[C@H]1Cc1ccc(O)c(O)c1-3,-14.7%,
NCC(O)c1cc(O)c(O)cc1F (stereo not given),7.59%,

SMILES,"activity change, negative = inhibition",Potency
C[N+]1(C)CCc2cc3c(cc2[C@H]1[C@@H]1OC(=O)c2c1ccc1c2OCO1)OCO3,2.36%,
OCc1cnc[nH]1,6%,
C[Se]C[C@H](N)C(=O)O,-2.18%,
CN1CCc2cccc(Cl)c2CC1,2.92%,
NCCc1c[nH]c2ccc(C(N)=O)cc12,-2.22%,
CC(=O)NBr,4.01%,
NC(N)=NOCC[C@H](N)C(=O)O,-7.06%,
N[C@@H](Cn1oc(=O)[nH]c1=O)C(=O)O,-1.32%,
CCCN(CCC)CCc1c[nH]c2ccc(C(N)=O)cc12,-7.02%,
Oc1ccc2c3c1O[C@H]1c4[nH]c5ccccc5c4C[C@@]4(O)C(C2)N(CC2CC2)CCC314 (stereo not given in full),1.85%,
CC(C)NP(=O)(NC(C)C)OP(=O)(NC(C)C)NC(C)C,-0.306%,
NCCCP(=O)(O)O,-4.15%,
C[N+](C)(C)CC#CCN1CCCC1=O,-3.65%,
COC(=O)N1CCN(C(=O)Cc2ccc(Cl)c(Cl)c2)C(CN2CCCC2)C1 (stereo not given),-0.383%,
C[C@]12Cc3cn4c(nc3C=C1CCC1C2CC[C@@]2(C)[C@H]1CC[C@@]2(O)C#N)nc1ccccc14 (stereo not given in full),-5.73%,
O=C(O)c1cc[c]([Hg][Cl])cc1,,4.74 µM (active)
C[C@H](Cc1ccc2c(c1)OC(C(=O)O)(C(=O)O)O2)NC[C@H](O)c1cccc(Cl)c1,5.77%,
CN(N=O)c1cc(O)ccc1O,,23.8 µM (active)
CN1CCC(c2c[nH]c3ccc(O)cc23)CC1,3.56%,
O=C1CC[C@@]2(O)C3Cc4ccc(O)c5c4C2(CCN3CC2CC2)[C@H]1O5 (stereo not given in full),7.04%,
